In PubChem BioAssay (NCATS):
Records with an inconclusive call do not appear. Active and inactive are the calls of the source. The call rests on the fitted dose curve; in most records, active means well fitted curve in the direction sought with a large enough effect; inconclusive means small, poorly fitted or top-dose-only effect, or another doubt; inactive means no such curve, though single readings can be large; an effect the other way counts as inactive or inconclusive.

Tests used:
[1] = qHTS of pediatric cancer cell lines to identify multiple opportunities for drug repurposing: Primary screen for U-2 OS cells (AID 1347096); further: nearly all actives have a fitted effect of over 50% in size
Summary of the method: (§1)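 Cells (500-1,000/well) rested 5 h, then received compounds for 48 h; metabolically active cells were measured by CellTiter-Glo luminescence. Final concentrations spanned up to 46 µM (MIPE, 11-point) or 0.59 nM-46 µM (NPC, 8-point) in primary screens, 11-point in follow-ups.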

[2] = qHTS of pediatric cancer cell lines to identify multiple opportunities for drug repurposing: Primary screen for Saos-2 cells (AID 1347097); further: nearly all actives have a fitted effect of over 40% in size
Summary of the method: (§2)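 Luminescence from CellTiter-Glo served as readout of metabolically active cells after 48 h compound exposure. Titrations: MIPE 11-point, from 0.78 nM; NPC 8-point, from 0.59 nM (final). Concentration-response curves came straight from the primary screen.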

[3] = qHTS of pediatric cancer cell lines to identify multiple opportunities for drug repurposing: Primary screen for SK-N-SH cells (AID 1347098);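 further: DMSO served as neutral control and bortezomib at 2.3 µM as positive control; nearly all actives have a fitted effect of over 65% in size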
Summary of the method: as §1

[4] = qHTS of pediatric cancer cell lines to identify multiple opportunities for drug repurposing: Primary screen for NB1643 cells (AID 1347099); further: nearly all actives have a fitted effect of over 50% in size
Summary of the method: as §2

[5] = qHTS of pediatric cancer cell lines to identify multiple opportunities for drug repurposing: Primary screen for LAN-5 cells (AID 1347100)
Summary of the method: as §1

[6] = qHTS of pediatric cancer cell lines to identify multiple opportunities for drug repurposing: Primary screen for Rh18 cells (AID 1347102); further: nearly all actives have a fitted effect of over 65% in size
Summary of the method: as §1

[7] = qHTS of pediatric cancer cell lines to identify multiple opportunities for drug repurposing: Primary screen for RD cells (AID 1347104); further: nearly all actives have a fitted effect of over 55% in size
Summary of the method: as §2

[8] = qHTS of pediatric cancer cell lines to identify multiple opportunities for drug repurposing: Primary screen for MG 63 (6-TG R) cells (AID 1347105); further: nearly all actives have a fitted effect of over 50% in size
Summary of the method: as §2

[9] = qHTS of pediatric cancer cell lines to identify multiple opportunities for drug repurposing: Primary screen for control Hh wild type fibroblast cells (AID 1347106);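 further: series mostly up to about 46 µM; a drop in luminescence marks cytotoxicity and a rise apparent proliferation; nearly all actives have a fitted effect of over 55% in size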
Summary of the method: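 Viability after 48 h compound treatment at 37C, 500-1,000 cells/well, read as ATP luminescence with CellTiter-Glo. Primary screens used 11-point (MIPE, 0.78 nM-46 µM) or 8-point (NPC, 0.59 nM-46 µM) final concentrations; follow-up screens used 11-point dilutions.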

[10] = qHTS of pediatric cancer cell lines to identify multiple opportunities for drug repurposing: Primary screen for Rh30 cells (AID 1347107); further: series mostly up to about 46 µM; nearly all actives have a fitted effect of over 75% in size
Summary of the method: as §1

[11] = qHTS of pediatric cancer cell lines to identify multiple opportunities for drug repurposing: Primary screen for Rh41 cells (AID 1347108);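 further: series mostly up to about 46 µM; luminescence drop marks cytotoxic hits; nearly all actives have a fitted effect of over 70% in size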
Summary of the method: as §2

[12] = qHTS of pediatric cancer cell lines to identify multiple opportunities for drug repurposing: Primary screen for BT-12 cells (AID 1347101); further: nearly all actives have a fitted effect of over 25% in size
Summary of the method: as §1

[13] = qHTS of pediatric cancer cell lines to identify multiple opportunities for drug repurposing: Primary screen for OHS-50 cells (AID 1347103); further: nearly all actives have a fitted effect of over 40% in size
Summary of the method: as §1

[14] = qHTS of pediatric cancer cell lines to identify multiple opportunities for drug repurposing: Confirmatory screen for A673 cells (AID 1347110);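 further: cells exposed to compound for 48 h before the viability read; nearly all actives have a fitted effect of over 65% in size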
Summary of the method: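 A673 cells seeded at 500-1,000 cells/well, rested 5 h, then dosed; primary MIPE 11-point (0.78 nM to 46 µM), NPC (0.59 nM to 46 µM); confirmatory 11-point. CellTiter-Glo luminescence after 48 h.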

[15] = qHTS of pediatric cancer cell lines to identify multiple opportunities for drug repurposing: Confirmatory screen for DAOY cells (AID 1347114); further: nearly all actives have a fitted effect of over 65% in size
Summary of the method: (§3)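 Viability measured as metabolically active cells via CellTiter-Glo luminescence following 48 hours of compound exposure, 11-point dilutions in confirmatory testing. 500-1,000 cells/well plated 5 hours before dosing; controls were DMSO and 2.3 µM bortezomib.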

[16] = qHTS of pediatric cancer cell lines to identify multiple opportunities for drug repurposing: Confirmatory screen for NB-EBc1 cells (AID 1347115);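 further: cells exposed to compound for 48 h before the viability read; nearly all actives have a fitted effect of over 45% in size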; further: potency means the concentration at half of the fitted maximal effect
Summary of the method: as §1

[17] = qHTS of pediatric cancer cell lines to identify multiple opportunities for drug repurposing: Confirmatory screen for NB1643 cells (AID 1347109); further: nearly all actives have a fitted effect of over 45% in size
Summary of the method: as §1

[18] = qHTS of pediatric cancer cell lines to identify multiple opportunities for drug repurposing: Confirmatory screen for SK-N-MC cells (AID 1347111);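 further: cells exposed to compound for 48 h before the readout; nearly all actives have a fitted effect of over 70% in size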
Summary of the method: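 Seed 500-1,000 cells/well; rest 5 h at 37 degrees C. Pin-transfer compounds, 11-point titration. Incubate 48 h. Add CellTiter-Glo, 15 min RT, read luminescence.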

[19] = qHTS of pediatric cancer cell lines to identify multiple opportunities for drug repurposing: Confirmatory screen for BT-12 cells (AID 1347112); further: nearly all actives have a fitted effect of over 55% in size
Summary of the method: as §1

[20] = qHTS of pediatric cancer cell lines to identify multiple opportunities for drug repurposing: Confirmatory screen for SJ-GBM2 cells (AID 1347116); further: nearly all actives have a fitted effect of over 60% in size
Summary of the method: as §3

Measured: Potency

C[N+]1(CC2COC(c3ccccc3)(C3CCCCC3)O2)CCCCC1 (stereo unspecified)
inactive: [1] | [2] | [3] | [4] | [5] | [6] | [7] | [8] | [9] | [10] | [11]

O=C1OC(CN2CCOCC2)CN1/N=C/c1ccc([N+](=O)[O-])o1 (stereo unspecified)
inactive: [1] | [2] | [3] | [4] | [12] | [6] | [13] | [7] | [8] | [9] | [10] | [11]

C[N+]12CCC(CC1)C(OC(=O)C(O)(c1ccccc1)c1ccccc1)C2 (stereo unspecified)
inactive: [1] | [2] | [3] | [5] | [12] | [6] | [13] | [7] | [8] | [9] | [10] | [11]

CCOC(=O)[C@H](CCc1ccccc1)N[C@@H](C)C(=O)N1[C@H](C(=O)O)C[C@@H]2CCC[C@@H]21
inactive: [1] | [2] | [3] | [4] | [12] | [6] | [13] | [7] | [8] | [9] | [10] | [11]

CN(CCCN1c2ccccc2CCc2ccccc21)CC(=O)c1ccc(Cl)cc1
inactive: [1] | [2] | [3] | [4] | [5] | [6] | [7] | [8] | [9] | [10] | [11]

CCCN(CCC)S(=O)(=O)c1ccc(C(=O)O)cc1
inactive: [1] | [2] | [3] | [5] | [12] | [6] | [13] | [7] | [8] | [9] | [10] | [11]

NS(=O)(=O)Cc1noc2ccccc12
inactive: [1] | [2] | [4] | [5] | [12] | [6] | [13] | [7] | [8] | [9] | [10] | [11]

CC(C)(C)NC[C@H](O)COc1nsnc1N1CCOCC1
inactive: [1] | [2] | [3] | [5] | [12] | [6] | [13] | [8] | [9] | [10] | [11]

COc1cc(C(=S)N2CCOCC2)ccc1O
inactive: [1] | [2] | [4] | [5] | [12] | [6] | [13] | [7] | [8] | [9] | [10] | [11]

CN(C)C(=O)Nc1ccc(Cl)c(Cl)c1
inactive: [1] | [2] | [4] | [5] | [12] | [6] | [13] | [7] | [8] | [9] | [10] | [11] | [14] | [15]
active: [16] 23.3 µM

CCOCCn1c(N2CCCN(C)CC2)nc2ccccc21
inactive: [1] | [2] | [4] | [5] | [12] | [6] | [13] | [7] | [8] | [10] | [11]

CCCCCCCCCCCCCCCCO
inactive: [1] | [2] | [4] | [5] | [12] | [6] | [13] | [7] | [8] | [10] | [11]

N#CCC(=O)NN
inactive: [1] | [2] | [4] | [5] | [12] | [6] | [13] | [7] | [8] | [9] | [10] | [11]

CC(C)Cc1ccc(CC(=O)O)cc1
inactive: [1] | [2] | [4] | [5] | [12] | [6] | [13] | [7] | [8] | [9] | [10] | [11]

NC(=O)C1(N2CCCCC2)CCN(CCCC(=O)c2ccc(F)cc2)CC1
inactive: [1] | [2] | [4] | [5] | [12] | [6] | [13] | [7] | [8] | [9] | [10] | [11]

Cc1cccc(C)c1NC(=O)CN1CCCCCC1
inactive: [1] | [2] | [4] | [5] | [12] | [6] | [13] | [7] | [8] | [9] | [10] | [11]

CC(C)NCC(O)c1ccc2ccccc2c1 (stereo unspecified)
inactive: [1] | [2] | [4] | [5] | [12] | [6] | [13] | [7] | [8] | [9] | [10] | [11]

COc1ccc(C(=O)c2ccccc2)c(O)c1
inactive: [1] | [2] | [4] | [5] | [12] | [6] | [13] | [8] | [9] | [10] | [11] | [17] | [14] | [18] | [19] | [15] | [16] | [20]

Cc1ccccc1OCC(O)CO (stereo unspecified)
inactive: [1] | [2] | [4] | [5] | [12] | [6] | [13] | [7] | [8] | [10] | [11]
